Source: PubChem BioAssay
Sm TGR block: qHTS Assay for the Inhibitors of Schistosoma Mansoni Peroxiredoxins; actives 3% (n = 360,000); Potency, µM (highest dose often 114 µM), for inactives: at the highest dose activity change, negative = inhibition, hits mostly inhibitors; purified TGR, DTNB reduction, TNB absorbance 405 nm; Schistosoma mansoni thioredoxin glutathione reductase (TGR), Q962Y6; further: potency means the concentration at half of the fitted maximal effect; on the % scale 0 is the no-effect control and ±100 the full control effect; nearly all actives have a fitted effect of over 60% in size
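First, TGR (20 nM dispensed) and NADPH were mixed with compound. Second, a 15 min room-temperature incubation followed. Third, further NADPH and then DTNB were added to start the reaction. Finally, TNB absorbance was monitored kinetically.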
Pf growth 96h: Primary qHTS for delayed death inhibitors of the malarial parasite plastid, 96 hour incubation. P. falciparum luciferase reporter growth, 96 h. Potency, µM (series often up to 28.7 µM), for inactives: at the highest dose activity change, negative = inhibition, hits mostly inhibitors. actives 6.9% (n = 320,000); further: potency means the concentration at half of the fitted maximal effect; on the % scale 0 is the no-effect control and ±100 the full control effect
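Plates of compound plus infected erythrocytes (2% hematocrit, 0.05% parasitemia final) incubate 96 hours, 37 C, 5% CO2. Detection reagent added; reduced luminescence from the parasites' luciferase reporter flags inhibition.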
NS1 inh: qHTS Assay for Inhibitors of Influenza NS1 Protein Function; actives 0.4% (n = 270,000); Potency, µM (doses to about 46.1 µM), for the others: at the highest dose activity, positive = more growth; calls by dose curve; further: potency means the concentration at half of the fitted maximal effect; actives are rising curves; nearly all actives have a fitted effect of over 50% in size
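OD600 was taken as the measure of yeast growth restored by compound in an NS1-expressing S. cerevisiae strain. Cells had been washed out of glucose medium and diluted 1:100 into galactose -URA medium, pH 6.0.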
Shiga toxin inh: A qHTS for Small Molecule Inhibitors of Shiga Toxin. Vero cells, Shiga toxin protein synthesis inhibition reporter. inhibition, % at 38.7 µM. actives 9.2% (n = 290,000). AID 2315, 2010; in the data active means inhibition mostly above about 28%, no sharp cut-off; inactive means mostly below about 43%; further: 0% is about no effect
Pf growth 48h: Primary qHTS for delayed death inhibitors of the malarial parasite plastid, 48 hour incubation; actives 5.9% (n = 310,000); P. falciparum luciferase growth in erythrocytes, 48 h; Potency, µM (titrated, usually from 28.7 µM), without a hit: top-dose activity change, negative = inhibition, hits mostly inhibitors; further: potency means the concentration at half of the fitted maximal effect; on the % scale 0 is the no-effect control and ±100 the full control effect
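Compounds are pin-transferred into medium, infected erythrocytes (2% hematocrit, 0.1% parasitemia final) are added, and plates sit one parasite generation at 37 C in 5% CO2. Detection reagent is then added and luminescence measured.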
CHX counter: Cycloheximide Counterscreen for Small Molecule Inhibitors of Shiga Toxin; cell reporter, cycloheximide protein synthesis inhibition counterscreen; max response, %; actives 12% (n = 300,000); AID 2314, 2010; in the data active means max response mostly above about 13%, no sharp cut-off; inactive means mostly below about 14%; further: read at 38.3 µM for the half of the compounds with a filed dose; 0% is about no effect
* marks the source's active call; other numbers are inactive results; ? = inconclusive; / = no result shown; + = active, no number; [ ] = dose if it differs, or a comment. Sampled rows, rich in hits. Any-hit rate of the full collection: about 21%. Unless noted, the call rests on the fitted dose curve; in most records, active means well fitted curve in the direction sought with a large enough effect; inconclusive means small, poorly fitted or top-dose-only effect, or another doubt; inactive means no such curve, though single readings can be large; an effect the other way counts as inactive or inconclusive.

SMILES	Sm TGR block	Pf growth 96h	NS1 inh	Shiga toxin inh	Pf growth 48h	CHX counter
O=C(N/N=C/c1ccoc1)c1ccccc1O	-26%	93%	1%	32	-22%	29*
CC1=CC(=NOC(=O)c2cccc([N+](=O)[O-])c2)C=C(C)C1=O	2.8µM*	/	-13%	45	?	23*
CCC(=Nc1ccc2c(c1)CCC2)c1c(O)n(C2CCCCC2)c(=O)[nH]c1=O	1%[11.4 µM]	?	-7%	-10	/	2
Cc1ccc2c(COC(=O)c3ccc(C)c(C)c3)cc(=O)oc2c1	7%	11%	9%	11	2%	2
Cc1cc(NC(=O)c2ccc(NC(=O)C3CCCO3)cc2)ccc1Br (configuration not stated)	-28%	1%	2%	74*	28%	42*
C=CCc1c(C)nc(-c2ccccc2)nc1N/N=C(\C)c1ccccc1	-11%	?	13%	21	11%	12*
O=C(CNC(=S)N(Cc1ccccc1F)C1CCCCC1)NCCN1CCOCC1	9%	-24%	/	-16	-3%	0
Cn1cccc1C(=O)NCC1COc2ccccc2O1 (configuration not stated)	-12%	191%	/	/	111%	/
CCCCC(O)(c1ccc(F)cc1)C(CN1CCOCC1)c1ccc(Cl)cc1 (configuration not stated)	-1%	43%	-12%	-6	1.9µM*	1
Cc1cc2oc(C(=O)Nc3sc4c(c3C(=O)NCc3ccccc3)CCCC4)cc(=O)c2cc1C	-3%	/	/	/	/	/
CCOC(=O)COn1c(-c2cccc(Cl)c2)nc2ccc([N+](=O)[O-])cc21	0%	159%	-61%	63*	24%	76*
Cc1ccccc1Cn1c2ccccc2c2cn[nH]c(=O)c21	1%	10µM*	14%	-17	?	-5
CS(=O)(=O)c1ccc(S(=O)CC(=O)OCc2ccccc2)c([N+](=O)[O-])c1 (configuration not stated)	2.5µM*	?	/	17	-17%[5.75 µM]	11*
Cn1cc(Cl)c(C(=O)OCC(=O)Nc2cccc(Cl)c2)n1	-15%	11%	1%	3	1%	-6
Cc1nn(C)cc1C=NCCOCc1ccccc1	0%	-11%	-8%	-8	17%	0
COc1ccccc1C(=O)COC(=O)CN1C(=O)C2CC=CCC2C1=O (configuration not stated)	?	26%	/	/	21%	/
CC1CN(C2=NC(=O)/C(=C3/C(=O)N(Cc4ccc(F)cc4)c4ccccc43)S2)CC(C)O1 (configuration not stated)	-6%	5.9µM*	3%	12	?	1
Cn1c(SCc2ccccc2)nnc1-c1ccc2c(c1)OCO2	36%	36%	0%	75*	69%	49*
CS(=O)(=O)c1nc(-c2cccs2)cc(C(F)(F)F)n1	7.9µM*	13µM*	-84%	-23	-10%	-7
O=C1CC(N(CCc2ccccc2)C(=S)Nc2ccccc2)C(=O)N1c1ccc(Br)cc1 (configuration not stated)	4%	?	?	-5	?	1
CCCOc1ccccc1C1Oc2nc(SC)nnc2-c2ccccc2N1C(C)=O (configuration not stated)	22%	/	/	/	/	/
O=C(CSc1nccn1-c1ccc(Cl)cc1)Nc1cccc2ccccc12	-110%	/	/	/	/	/
O=C(NCCSCc1ccccc1)c1ccccc1	-5%	0%	12%	9	?	13
COc1ccc(Nc2ncc3c(n2)CC(c2ccc(OC)cc2)CC3=O)cc1 (configuration not stated)	-1%	9.3µM*	16%	4	?	-2
Cc1ccc(NC(=O)CSc2nc(-c3ccccc3Cl)nc3cc(=O)[nH]n23)c(C)c1	0%	/	/	/	/	/
SMILES	Sm TGR block	Pf growth 96h	NS1 inh	Shiga toxin inh	Pf growth 48h	CHX counter
CC(=O)NCc1c(I)c(NC(C)=O)c(I)c(C(=O)O)c1I	/	-16%	/	/	6%	/
CC(=O)c1ccc(NC(=O)C2CCC(CNS(=O)(=O)c3cccc4nsnc34)CC2)cc1 (configuration not stated)	2%	/	/	/	/	/
N=c1c(S(=O)(=O)c2ccccc2)cc2c(=O)n3ccccc3nc2n1CCCN1CCOCC1	16µM*	18%	0%	-2	?	-3
O=C(Cc1ccccc1Cl)Nc1nc2ccccc2[nH]1	5%	?	1%	31*	80%	31*
CCC1CN(C(=O)Nc2ccc(C)c(F)c2)c2ccccc2S1 (configuration not stated)	-2%	/	/	/	/	/
CCN(CC)S(=O)(=O)c1cccc(C(=O)N/N=C(\C)c2cccs2)c1	9%	68%	/	74*	157%	31*
Cc1cc(NC(=O)CSCc2ccccc2)no1	-4%	4%	/	-4	8%[5.75 µM]	1
c1ccc2c(c1)nc(N1CCOCC1)c1nnnn12	-1%	?	14%	+	55%	32*
Nc1nnc(CC(=O)N/N=C\c2ccc(-c3cccc(Cl)c3)o2)s1	-5%	4%	6%	-8	-6%	-1
O=C(CNC(=O)c1ccc(Br)o1)Nc1ncccc1O	45µM*	-1%	/	/	13%	/
COc1cc2nc(SCc3ccc(F)cc3)n(Cc3cccs3)c(=N)c2cc1OC	-26%	?	30%	-8	?	-3
Cc1cc(C(=O)CSc2nc3ccccc3o2)c(C)n1CC1CCCO1 (configuration not stated)	-27%	133%	-7%	78*	/	67*
S=C(Nc1ccccc1)c1nc2ccccc2s1	5%	24%	2%	83*	174%	56*
CCOc1ccccc1C1CC(c2ccc(Br)cc2)Nc2nc(N)nn21 (configuration not stated)	-8%	7.4µM*	7%	-13	?	0
Cc1cc2occ(CC(=O)N(CC(C)C)c3c(N)n(Cc4ccccc4)c(=O)[nH]c3=O)c2cc1C	1%	-7%	/	/	17µM*	/
Cc1ccc(-n2nnnc2CN2CCCCC2)cc1	/	2.1µM*	12%	-9	-13%	-3
Cc1cc[n+](CC(=O)c2cc3ccccc3oc2=O)cc1	?	?	?	+	1%	60*
CCn1c(CN(C)c2ccccc2)nc2ccccc21	9%	46%	20%	10	?	3
O=C(/C=C/c1ccccc1)Nc1ncn[nH]1	?	-5%	-208%	29	3%	26*
Cc1ccc2c(=O)cc(C(=O)Nc3c(C(=O)c4ccc(F)cc4)oc4ccccc34)oc2c1C	12%	/	/	/	/	/
COCCN(C(=O)COC(=O)/C=C/c1ccc(OC)c(OC)c1)c1c(N)n(Cc2ccccc2)c(=O)[nH]c1=O	4%	?	/	/	?	/
COc1ccccc1CC(=O)NCC1CCCO1 (configuration not stated)	-6%	16%	9%	10	8%	9
